The values below come from PubChem BioAssay AID434970 (Sanford-Burnham Center for Chemical Genomics, 2010).

About 310 (2.8%) of roughly 11,000 compounds were called active. Cut-off read from the data, not from the text of the source: active = activity change below about -85%; inactive = the rest. What follows is part of a selection rich in actives, with near analogues and random picks from the rest.

This test concerns intestinal alkaline phosphatase [Mus musculus]. The experiment in a line: mouse intestinal phosphatase enzyme activation – biochemical, luminescence, single concentration, confirmation (AID 434970). The following applies: purified mouse IAP, CDP-Star luminescence, 30 min, at 10 µM; activation factor: measured here: IAP activation factor, stronger effect = higher value; activity change, negative = activation: stronger effect = lower value.
For the compound `CCOc1ccc(-n2cc(C(=O)Nc3cccc(Cl)c3)c3cc(OC)c(OC)cc3c2=O)cc1`, the activation factor came to 1.1 and the activity change, negative = activation was -10.2% (inactive).
For `CCS(=O)(=O)n1nc(-c2ccccc2)nc1N`, in that order: 0.926 and 7.4% (inactive).
`COc1cccc(NC(=O)C2CCN(Cc3cnn(-c4ccccc4)c3-n3cccc3)CC2)c1`: the activation factor was determined as 2.01 and the activity change, negative = activation is -101% (active).
Regarding `Cn1c(CCN2CCOCC2)nc2cc(NC(=O)COc3ccc(Cl)cc3)ccc21`, the activation factor is 0.927 and the activity change, negative = activation is 7.3% (inactive).
For `C#CCOCCOCCOCCNc1nc(N2CCN(C(=O)CCCCCCCCCCNC(=O)[C@H](CO)n3cc(CCCSC)nn3)CC2)nc(N2CCN(C(=O)CCCCCCCCCCNC(=O)[C@H](CCCCN)n3cc(C[C@@H](C)CC)nn3)CC2)n1`, in that order: 2.83 and -183% (active).
For `CCOC(=O)C1=CN(Cc2cccc(F)c2)S(=O)(=O)NC1c1ccc(F)c(Cl)c1` (stereo not drawn), in that order: 0.881 and 11.9% (inactive).
For the compound `COc1cccc(NC(=S)NCCN2CCOCC2)c1`, the activation factor came out at 1.08 and the activity change, negative = activation was -8.4% (inactive).
Turning to `COc1ccc2cc(C[C@@H]3CC[C@@H](CO)O3)ccc2c1`, the activation factor worked out at 1.04 and the activity change, negative = activation was -4.15% (inactive).
For `COc1ccc(CCNC(=O)c2ccc(Cl)cc2Cl)cc1`, in that order: 1.19 and -18.9% (inactive).
As to `CSCC[C@H](NC(=O)C1CCN(S(=O)(=O)c2ccc(C)cc2C)CC1)c1nc2ccccc2[nH]1`, the activation factor amounted to 2.02 and the activity change, negative = activation was -102% (active).
On the same counts, the results for `COc1ccc(NC(=O)NCc2ccncc2)cc1` are 1.01 and -0.85% (inactive).
For `Cc1cc(C)cc(NC(=O)Nc2ccccc2N2CCCCC2)c1`, in that order: 2.12 and -112% (active).
For `COc1cc(NC(=O)NCC2CCN(Cc3ccccc3F)CC2)cc(OC)c1`, in that order: 2.67 and -167% (active).
As to `Cc1cnc(NC(=O)c2ccco2)s1`, the activation factor was 0.954 and the activity change, negative = activation is 4.55% (inactive).
On to `Cc1ccc(C(=O)NCC(=O)O)cc1S(=O)(=O)N1CCCCC1`, for which the activation factor was determined as 0.994 and the activity change, negative = activation was 0.55% (inactive).
`COc1ccc(NS(=O)(=O)c2ccc(OC)c(OC)c2)cc1OC`: the activation factor came to 0.945 and the activity change, negative = activation was 5.5% (inactive).
For `O=C(Nc1cccc(F)c1)C1CC(=O)N(c2ccc(Cl)cc2)C1` (stereo not drawn), in that order: 1.07 and -7.45% (inactive).
As to `O=C(Nc1ccc(Cl)cc1)Nc1ccc(Cl)c(Cl)c1`, the activation factor is 2.27 and the activity change, negative = activation is -127% (active).
`COc1cccc(NC(=O)Nc2ccc3c(c2)N(C)C(=O)CS3)c1`: the activation factor stood at 0.986 and the activity change, negative = activation is 1.5% (inactive).
On the same counts, the results for `CCN(CC)CCCNC(=O)C1c2cc(OC)c(OC)cc2C(=O)N(C)C1c1cccs1` (stereo not drawn) are 1.04 and -4.25% (inactive).
On the same counts, the results for `CCCN(CCC)C(=O)c1ccc2c(c1)OCO2` are 1.05 and -5.1% (inactive).
With `COc1cccc(-c2csc(N3CCN(C(=O)Nc4ccc(F)cc4)CC3)n2)c1`, the activation factor is 1.33 and the activity change, negative = activation is -32.7% (inactive).
On the same counts, the results for `COc1ccc(C2C(C(=O)N3CCN(c4ccccc4F)CC3)c3ccccc3C(=O)N2C)cc1` (stereo not drawn) are 1.09 and -9.15% (inactive).
On the same counts, the results for `Cc1nn(C)c(C)c1NC(=O)Nc1ccc(Cl)c(Cl)c1` are 1.62 and -62.2% (inactive).
On the same counts, the results for `CCn1c2ccccc2c2cc(NC(=O)C3CCN(S(=O)(=O)c4cccs4)CC3)ccc21` are 1.53 and -52.7% (inactive).
Consider `CCCCNC(=S)Nc1ccc(Oc2ccccc2)cc1`, for which the activation factor was determined as 1.71 and the activity change, negative = activation is -70.5% (inactive).
With `N#Cc1nc(-c2ccc(Cl)cc2)oc1NCc1ccco1`, the activation factor is 0.952 and the activity change, negative = activation is 4.8% (inactive).
For `C[C@H](CO)N1C[C@H](C)[C@@H](CN(C)S(=O)(=O)c2cccs2)Oc2ccc(NC(=O)Nc3ccccc3)cc2C1=O`, in that order: 2.52 and -152% (active).
On the same counts, the results for `COc1cccc(-c2cc(C(F)(F)F)n3ncc(C(=O)NCC4CCCO4)c3n2)c1` (stereo not drawn) are 1.05 and -4.65% (inactive).
For the compound `COc1ccc(-c2cc(C(=O)Nc3cc(C)nn3-c3ccccc3)no2)cc1`, the activation factor amounted to 0.921 and the activity change, negative = activation was 7.9% (inactive).
For `COc1ccc(S(=O)(=O)Nc2cc(C(C)C)c(O)cc2C)cc1`, in that order: 0.996 and 0.45% (inactive).
For `O=C(Cc1ccccc1)NNC(=O)Nc1cccc(Cl)c1`, in that order: 0.911 and 8.85% (inactive).
As for `CCOC(=O)c1ccc(N2CCN(c3ccccc3F)CC2)c(NC(=O)Nc2ccccc2)c1`, the activation factor came to 3.14 and the activity change, negative = activation was -214% (active).
On to `COc1cc2c(cc1NC(=O)Nc1ccc(C)cc1)oc1ccccc12`, for which the activation factor was 1.18 and the activity change, negative = activation is -18.4% (inactive).
For `Fc1ccccc1Cn1nnc2c(NCc3ccccn3)ncnc21`, in that order: 0.966 and 3.35% (inactive).
As to `CC(C)OC(=O)c1cccc(NC(=O)c2ccccc2)c1`, the activation factor came out at 0.988 and the activity change, negative = activation is 1.25% (inactive).
`Cc1ccc(CNC(N)=S)cc1`: the activation factor is 1.06 and the activity change, negative = activation was -6.15% (inactive).
For `CCCN1C(=O)c2ccc(C(=O)NC3CCCCC3)cc2C1=O`, in that order: 1.07 and -6.9% (inactive).
Regarding `COCCNC(=O)Cn1c(=O)n(Cc2ccco2)c(=O)c2ccccc21`, the activation factor is 1.06 and the activity change, negative = activation is -6.35% (inactive).
